# Measurements taken from PubChem BioAssay (Tox21).
# Inconclusive results are not listed. Entries that show only a call come without a potency. Values without a mark were called inactive. Activity calls are given as the source filed them. Unless noted, calls come from the whole dose curve.
# Columns and labels:
# [1] = qHTS assay to identify small molecule agonists of the vitamin D receptor (VDR) signaling pathway - cell viability counter screen (AID 743224; active = well fitted curve in the direction sought with a large enough effect in the repeat runs; an effect the other way counts as inactive or inconclusive; note: nearly all actives have a fitted effect of over 50% in size; note: potency is the fitted concentration of half-maximal effect)
# How it was run: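 VDR-bla cells were preincubated 4 h at 37C/5% CO2, then exposed to compounds for 16 h. After the 2 h room-temperature bla FRET read, CellTiter-Glo was added to the same wells and luminescence read after 30 min.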
# [2] = qHTS assay to identify small molecule antagonists of the vitamin D receptor (VDR) signaling pathway - cell viability counter screen (AID 743225; active = well fitted curve in the direction sought with a large enough effect in the repeat runs; an effect the other way counts as inactive or inconclusive; note: nearly all actives have a fitted effect of over 50% in size)
# How it was run: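 Viability counter screen run in the same wells as the beta-lactamase reporter assay: HEK 293T VDR-UAS-bla cells, 16 h compound exposure at 37C with 3 nM (final) 1-alpha,25-dihydroxyvitamin D3. CellTiter-Glo luminescence, 30 min, room temperature.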
# [3] = qHTS assay to identify small molecule agonists of the NFkB signaling pathway - cell viability counter screen (AID 1159515); note: series mostly up to about 61 µM; nearly all actives have a fitted effect of over 55% in size
# How it was run: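 NFkB-bla ME-180 cells, 2,000/well, were plated overnight at 37 C, 5% CO2, then exposed to compounds in DMSO for 5 hr. After the bla FRET read, CellTiter-Glo was added to the same wells; luminescence was read after 30 min at room temperature.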
# [4] = qHTS assay to identify small molecule agonists of the endoplasmic reticulum stress response signaling pathway (AID 1159516; active = well fitted activation curve with a large enough effect in the signal ratio in the repeat runs, not every such curve was filed as active; the % refers to the signal ratio)
# How it was run: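 CellSensor ESRE-bla HeLa cells, carrying a beta-lactamase reporter driven by the ER stress response element, were plated overnight and exposed to compounds for 5 hr at 37 C. Reporter activity was read as FRET substrate fluorescence after 2 hr at room temperature.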
# [5] = qHTS assay to identify small molecule agonists of the endoplasmic reticulum stress response signaling pathway - cell viability counter screen (AID 1159517); note: series mostly up to about 61 µM; nearly all actives have a fitted effect of over 50% in size
# How it was run: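 Cells, HeLa ESRE-bla; density, 1,500/well; dosing, 5 hr at 37 C, 5% CO2; readout, CellTiter-Glo luminescence after 30 min RT.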
# [6] = qHTS assay to identify small molecule antagonists of the retinoid-related orphan receptor gamma (ROR-gamma) signaling pathway - cell viability counter screen (AID 1159520; active = well fitted curve in the direction sought with a large enough effect in the repeat runs; an effect the other way counts as inactive or inconclusive; note: nearly all actives have a fitted effect of over 50% in size; note: potency is the fitted concentration of half-maximal effect)
# How it was run: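 Cytotoxicity was read from cellular ATP (CellTiter-Glo luminescence) after 16 hr at 37 C with 1 uM doxycycline induction. The inducer was added 2 hr after compound transfer to Tet-on ROR gamma CHO cells.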
# [7] = molecular target: Retinoic acid receptor RXR-alpha (Homo sapiens) (UniProt P19793); assay: qHTS assay to identify small molecule agonists of the RXR signaling pathway (AID 1159527); note: nearly all actives have a fitted effect of over 35% in size
# How it was run: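 Agonist mode; 9-cis retinoic acid positive control. HEK 293T UAS-bla reporter cells, 2% charcoal-stripped FBS, 16 hr compound exposure at 37 C/5% CO2. LiveBLAzer B/G FRET substrate 2 hr RT; ex 405, em 460/530 nm.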
# [8] = qHTS assay to identify small molecule agonists of the AP-1 signaling pathway (AID 1159526); note: potency is the fitted concentration of half-maximal effect
# [9] = molecular target: Nuclear receptor ROR-gamma (Homo sapiens) (UniProt P51449); assay: qHTS assay to identify small molecule antagonists of the retinoid-related orphan receptor gamma (ROR-gamma) signaling pathway (AID 1159521; active = well fitted curve in the direction sought with a large enough effect in the repeat runs; an effect the other way counts as inactive or inconclusive; note: nearly all actives have a fitted effect of over 50% in size; note: potency is the fitted concentration of half-maximal effect;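 for activity change, negative = inhibition: CHO cells with doxycycline inducible ROR-gamma driving an RORE luciferase reporter; top concentration of the series differs between compounds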)
# How it was run: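 Luminescence readout (ONE-Glo, 30 min RT) after 16 h doxycycline induction; loss of signal scored as antagonism. CHO cells with TET-inducible RORγ and RORE-LUC reporter; compounds added 2 h before 1 uM final doxycycline.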
# [10] = qHTS assay to identify small molecule agonists of the AP-1 signaling pathway - cell viability counter screen (AID 1159525); note: nearly all actives have a fitted effect of over 55% in size
# How it was run: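 Luminescent ATP readout (Cell Titer Glo, 30 min RT), normalised to DMSO and tetra n-octyl ammonium bromide controls. Cells were ME-180 AP-1-bla in 0.5% dialyzed FBS Opti-MEM, with a 5 h, 37 °C compound exposure.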
# Chain of Retinoic acid receptor RXR-alpha (Homo sapiens) (P19793 whole entry, looked up): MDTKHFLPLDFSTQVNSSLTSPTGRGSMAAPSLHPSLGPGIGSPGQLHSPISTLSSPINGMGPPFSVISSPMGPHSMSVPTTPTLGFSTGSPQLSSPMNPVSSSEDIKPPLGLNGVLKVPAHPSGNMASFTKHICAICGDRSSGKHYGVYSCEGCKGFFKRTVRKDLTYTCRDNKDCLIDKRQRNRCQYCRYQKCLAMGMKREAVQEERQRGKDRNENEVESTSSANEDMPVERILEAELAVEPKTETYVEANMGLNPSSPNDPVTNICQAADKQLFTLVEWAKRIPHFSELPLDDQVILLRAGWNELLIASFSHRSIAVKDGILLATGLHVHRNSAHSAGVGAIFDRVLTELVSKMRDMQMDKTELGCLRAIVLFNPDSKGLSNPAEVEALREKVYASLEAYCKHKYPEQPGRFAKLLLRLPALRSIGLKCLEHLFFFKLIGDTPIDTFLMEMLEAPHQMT
SMILES,Potency [1],Potency [2],Potency [3],Potency [4],Potency [5],Potency [6],Potency [7],Potency [8],Potency [9],Potency [10],"activity, negative = cytotoxicity [6]","activity change, negative = inhibition [9]",activation [8],activation [7]
CC(=O)c1ccc2c(c1)N(CCCN(C)C)c1ccccc1S2,inactive,inactive,inactive,inactive,inactive,inactive,inactive,–,–,–,–,–,–,–
CN(C)C(=O)NC1(c2ccccc2)CCN(CC[C@@]2(c3ccc(F)c(F)c3)CN(C(=O)c3ccccc3)CCO2)CC1,inactive,inactive,inactive,inactive,inactive,inactive,–,inactive,–,–,–,–,–,–
COc1cc(Cl)ccc1Oc1ccc(Cl)cc1Cl,–,inactive,inactive,inactive,inactive,inactive,inactive,–,–,–,–,–,–,–
O=C(O)C1(C(=O)Nc2ccc(Cl)cc2Cl)CC1,inactive,inactive,inactive,inactive,inactive,inactive,–,–,–,–,–,–,–,–
COc1cc2nc(N3CCN(C(=O)C4COc5ccccc5O4)CC3)nc(N)c2cc1OC (stereo not given),inactive,inactive,inactive,inactive,inactive,inactive,–,inactive,–,–,–,–,–,–
COc1ccc(C(=O)c2ccc(OC)cc2O)c(O)c1,–,inactive,inactive,inactive,inactive,–,–,inactive,inactive,inactive,–,–,–,–
CC(=O)NO,inactive,inactive,inactive,inactive,inactive,inactive,inactive,inactive,–,–,–,–,–,–
CCOC(=O)C(=O)CCc1ccccc1,inactive,inactive,inactive,inactive,inactive,inactive,inactive,inactive,–,–,–,–,–,–
CN1C[C@H]2c3ccccc3Oc3ccc(Cl)cc3[C@@H]2C1,inactive,inactive,inactive,inactive,inactive,inactive,inactive,–,–,–,–,–,–,–
CN(C)CCN(Cc1ccsc1)c1ccccn1,inactive,inactive,inactive,inactive,inactive,inactive,–,inactive,–,–,–,–,–,–
CC(C)CC(=O)C1C(=O)c2ccccc2C1=O,inactive,–,inactive,inactive,inactive,–,–,inactive,17.2 µM (active),inactive,–,–,–,–
O=C1OC(CN2CCOCC2)CN1/N=C/c1ccc([N+](=O)[O-])o1 (stereo not given),inactive,inactive,inactive,inactive,inactive,inactive,inactive,inactive,–,–,–,–,–,–
Cc1ccc(C(=O)Oc2ccc(C(O)CNC(C)(C)C)cc2OC(=O)c2ccc(C)cc2)cc1 (stereo not given),inactive,–,inactive,inactive,inactive,26.6 µM (active),–,–,–,–,–,–,–,–
CC(C)C[C@H]1C(=O)N2CCC[C@H]2[C@]2(O)O[C@](NC(=O)[C@@H]3C=C4c5cccc6[nH]c(Br)c(c56)C[C@H]4N(C)C3)(C(C)C)C(=O)N12,inactive,inactive,inactive,inactive,inactive,inactive,–,inactive,–,–,–,–,–,–
Cc1nn(C)c(Oc2ccccc2)c1/C=N/OCc1ccc(C(=O)OC(C)(C)C)cc1,0.0123 µM (active),–,inactive,inactive,inactive,–,–,inactive,0.486 µM (active),inactive,–,–,–,–
COc1cc2nc(N(C)CCCNC(=O)C3CCCO3)nc(N)c2cc1OC (stereo not given),inactive,inactive,inactive,inactive,inactive,inactive,inactive,inactive,–,–,–,–,–,–
OCCNCc1ccccc1,inactive,inactive,inactive,inactive,inactive,–,–,inactive,inactive,inactive,–,–,–,–
C[Si](C)(CCCN)O[Si](C)(C)CCCN,inactive,inactive,inactive,inactive,–,inactive,inactive,inactive,inactive,–,–,–,–,–
COc1ccc(C(=O)N2CCN(CC(=O)N3CCOCC3)CC2)cc1,inactive,inactive,inactive,inactive,–,inactive,–,inactive,inactive,–,–,–,–,–
Cc1[nH]c(C)c(Cl)c(=O)c1Cl,inactive,inactive,inactive,inactive,–,–,–,–,–,–,3.57% [at 19 µM],-2.21% [at 19 µM],-0.748% [at 15.8 µM],5.66% [at 15.8 µM]
COc1cc(C(=O)OCCCN2CCCN(CCCOC(=O)c3cc(OC)c(OC)c(OC)c3)CC2)cc(OC)c1OC,inactive,–,inactive,inactive,inactive,–,–,inactive,inactive,inactive,–,–,–,–
CC(=O)OC[C@H]1O[C@@H](n2ncc(=O)[nH]c2=O)[C@H](OC(C)=O)[C@@H]1OC(C)=O,inactive,inactive,inactive,inactive,inactive,–,–,inactive,1.5 µM (active),inactive,–,–,–,–
CCOc1ccc(N)c([N+](=O)[O-])c1,inactive,inactive,inactive,inactive,inactive,–,–,inactive,inactive,–,–,–,–,–
Cn1c(=O)cc(Oc2ccc(F)cc2F)c2cnc(NCC(C)(C)O)nc21,–,inactive,inactive,inactive,inactive,inactive,–,inactive,–,–,–,–,–,–
CCCCCC[C@@H](O)C/C=C\CCCCCCCC(=O)OC,inactive,inactive,inactive,inactive,inactive,inactive,–,–,–,–,–,–,–,–
COc1ccc(-c2nc3ccc(C4=NNC(=O)CC4C)cc3[nH]2)cc1 (stereo not given),inactive,–,inactive,inactive,inactive,–,–,inactive,inactive,–,–,–,–,–
C=C(C)C(=O)OCCOCC,inactive,inactive,inactive,inactive,inactive,inactive,–,49.2 µM (active),–,–,–,–,–,–
